# Assay outcomes: PubChem BioAssay, several laboratories
# A selection: hits, their analogues and other compounds. The true share with any hit is near 1.7%.
# MOR-DOR inv ag-1: inverse agonists of human mu-delta opioid receptor heterodimerization | actives 0.21% (n = 340,000) | inhibition, % at 9.3 µM | P35372+P41143 | cell-based MOR-DOR heterodimer luminescence, inverse agonism; in the data active means inhibition above about 22%, passing the limit was not always enough;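 further: 0% = cells with DMSO and 100% = wells without cells with DMSO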
# Target sequence (P35372 whole entry, looked up): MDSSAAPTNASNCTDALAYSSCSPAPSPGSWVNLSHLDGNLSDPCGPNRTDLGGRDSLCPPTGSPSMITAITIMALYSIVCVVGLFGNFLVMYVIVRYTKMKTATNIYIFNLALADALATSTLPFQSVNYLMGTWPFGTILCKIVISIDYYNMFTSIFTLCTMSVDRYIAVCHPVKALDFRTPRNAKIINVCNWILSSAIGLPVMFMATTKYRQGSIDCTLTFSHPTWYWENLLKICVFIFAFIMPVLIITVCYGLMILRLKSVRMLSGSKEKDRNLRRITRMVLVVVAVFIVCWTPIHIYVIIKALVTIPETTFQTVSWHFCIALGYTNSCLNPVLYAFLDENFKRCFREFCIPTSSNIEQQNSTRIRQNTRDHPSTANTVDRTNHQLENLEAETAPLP
# Target sequence (P41143 whole entry, looked up): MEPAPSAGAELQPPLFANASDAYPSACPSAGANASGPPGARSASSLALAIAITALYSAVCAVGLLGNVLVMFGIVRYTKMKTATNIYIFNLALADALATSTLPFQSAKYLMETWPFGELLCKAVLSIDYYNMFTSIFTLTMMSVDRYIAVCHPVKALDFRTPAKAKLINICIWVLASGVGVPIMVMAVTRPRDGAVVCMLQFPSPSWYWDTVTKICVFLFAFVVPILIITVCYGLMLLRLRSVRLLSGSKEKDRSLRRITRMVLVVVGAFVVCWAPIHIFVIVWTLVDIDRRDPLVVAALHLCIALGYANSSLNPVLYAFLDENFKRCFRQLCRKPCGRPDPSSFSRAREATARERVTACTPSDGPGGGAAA
# HTR5A ag: HTR5A agonism, opioid heterodimer counter-screen | P47898 | HTR5A agonist assay, luminescence, cell-based | activation, % at 9.3 µM | actives 0.61% (n = 340,000) | AID 504692; in the data active means activation mostly above about 9.5%, no sharp cut-off; inactive means mostly below about 7.6%;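 further: 0% = cells with vehicle only and 100% = reference agonist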
# HTR5A inv ag: HTR5A inverse agonism, opioid heterodimer counter-screen; P47898; HTR5A cell line, luminescence; inhibition, % at 9.3 µM; actives 0.083% (n = 340,000); in the data active means inhibition mostly above about 23%, no sharp cut-off; inactive means mostly below about 18%;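 further: 0% = cells with DMSO and 100% = no-cell wells with DMSO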
# beta cell repl: MIN6 beta-cell proliferation induction. MIN6 cells proliferation, ATPlite luminescence, 48 h; cells starved in 0.2% serum; 100% = growth in 10% serum. proliferation, % at 10 µM. actives 0.29% (n = 330,000). AID 2380;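 active means compounds whose signal lies at least 3.5 SD above the mean of all wells on their plate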;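 further: 0% = DMSO-treated cells in low-serum medium and 100% = 10% serum control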
# MOR-DOR ag-1: agonists of human mu-delta opioid receptor heterodimerization | cells, OPRM1-OPRD1 heterodimerization, luminescence | actives 0.3% (n = 340,000) | P35372+P41143 | activation, % at 9.3 µM;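 further: 0% = vehicle-treated cells and 100% = reference agonist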
# V-ATPase pH: alters yeast V-ATPase proton transport | S. cerevisiae, pHLuorin cytosolic pH fluorescence | response, % at 10 µM | actives 0.37% (n = 350,000) | AID 504577; in the data active means response mostly above about 7.3%, no sharp cut-off; inactive means mostly below about 5.4%; further: actives read high
# V-ATPase pH SP: yeast V-ATPase proton transport regulation. shares compounds with V-ATPase pH. S. cerevisiae pHLuorin cytosolic pH. response, % at 10 µM. actives 2% (n = 980). AID 602197; in the data active means response above about 24%;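 further: plate controls were vehicle wells for no effect and positive control wells for full effect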
# MOR-DOR inv ag-2: opioid heterodimer inverse agonism, HTR5A counter-screen; AID 504912; U2OS counter-screen cells, complementation luminescence; shares compounds with HTR5A inv ag; 190 tested, under 10 active; inhibition, % at 9.3 µM; call rule not given here;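 further: 0% = cells with DMSO and 100% = wells without cells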
# HTR5A inv conf: HTR5A (human) inverse agonism, confirmation | 190 tested, under 10 active | AID 504916 | shares compounds with HTR5A inv ag | inhibition, % at 9.3 µM | HTR5A-expressing cells, luminescence; call rule not given here;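 further: 0% = cells with DMSO and 100% = no cells with DMSO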
# MOR-DOR ag-2: opioid heterodimer agonism, HTR5A counter-screen; AID 504913; activation, % at 9.3 µM; actives 13% (n = 800); shares compounds with HTR5A ag; U2OS counter-screen cells, complementation luminescence, 3 h
# HTR5A ag confirm: confirmation of human HTR5A agonists; shares compounds with HTR5A ag; HTR5A agonist cell assay, luminescence; activation, % at 9.3 µM; actives 17% (n = 800); AID 504915; in the data active means activation above about 17%;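 further: 0% = cells with vehicle only and 100% = full reference agonist response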
# Active calls of the source: *; i = inactive; . = no result shown. Unless noted, no stated cut-off is given here; in the data, active means activation above about 18%; inactive means the rest.
SMILES,MOR-DOR inv ag-1,HTR5A ag,HTR5A inv ag,beta cell repl,MOR-DOR ag-1,V-ATPase pH,MOR-DOR inv ag-2,HTR5A inv conf,others
COCCN(C(=O)COC(=O)c1cc(C)oc1C)c1c(N)n(Cc2ccccc2)c(=O)[nH]c1=O,3.2,-25.9,64.9*,0.9,-0.6,-1.7,-8.0,-15.6,
CC[C@@H]1CCCCc2ccccc2[C@H](C(=O)C[C@H](O)CC(C)=O)OC1=O,13.6,-3.0,11.0,4.2,-2.9,1.3,.,.,
O=C(COC(=O)Cc1ccc(F)cc1)NCc1ccco1,1.7,1.0,33.9*,0.5,-0.3,7.8,-37.2,-14.9,
CN(C)/N=C/c1cc([N+](=O)[O-])ccc1O,7.8,-8.9,28.1*,-2.1,-1.5,2.5,-23.1,6.6,
N#CCSc1nnc(-c2ccc3c(c2)OCO3)o1,10.2,-9.5,24.8*,1.0,-1.8,1.0,-4.3,0.8,
COc1ccc(S(=O)(=O)Nc2ccccc2C(=O)N2CCCC2)cc1OC,1.3,7.0,-20.7,-5.2,-0.3,-13.7,.,.,
c1ccc(CCNC2=NCCCS2)cc1,12.5,19.7*,-54.4,-3.2,-2.2,-4.4,.,.,V-ATPase pH SP=7.2;MOR-DOR ag-2=1.8;HTR5A ag confirm=0.5
C/C(=C/C(=O)Nc1cccc(F)c1)N1CCCC1,6.3,-1.1,3.0,-1.9,-1.1,-1.1,.,.,
O=S(NCc1ccco1)C12CC3CC(CC(C3)C1)C2 (stereo not drawn),12.2,-0.6,40.4*,-4.2,-2.6,1.6,-299.0,-20.2,
CC(=O)c1ccc(OCc2ccccc2)c(C)c1O,-40.8,-9.5,28.0*,3.4,7.1,1.1,-46.7,-1.0,
S=c1[nH]cc(-c2ccc(Cl)cc2)n1Cc1ccccc1,-78.5,-11.3,30.8*,-0.9,14.8,2.5,-222.6,-29.8,
CCN(CC)c1ccc(/C=N/Nc2ccccc2)c(O)c1,-1.2,0.5,44.6*,-2.5,0.2,-0.7,-108.4,-20.9,
Cc1cc(C)c2c3c(c(-c4ccccc4)n2n1)c(=O)n(C)c(=O)n3C,-2.7,1.6,-14.2,.,0.5,0.1,.,.,
CCCOC(=O)c1ccc(NC(=O)c2cc(=O)[nH]c3ccccc23)cc1,13.9,1.7,-4.4,4.7,-2.7,0.1,.,.,
CCOc1ccc(C(=O)NC(C(=O)NCc2cccnc2)C(C)C)cc1 (stereo not drawn),5.2,7.9,-22.5,0.0,-0.8,-1.6,.,.,
CCCOc1cccc(C(=O)N/N=C/c2ccoc2)c1,18.8,8.5,45.2*,-1.8,-3.5,-0.3,-6.5,-4.6,
CC1(C)NC(=O)N(CCC(=O)Nc2ccc(C(C)(C)C)cc2)C1=O,.,.,.,.,.,2.1,.,.,
Cc1ccccc1NC(=O)Cc1nc(COC(=O)c2ncc(Cl)c(Cl)c2Cl)cs1,-7.4,-4.1,11.2,.,1.4,-5.2,.,.,
CCC(C)(C)c1ccc(OCCCC[n+]2cccc(C)c2)c(C(C)(C)CC)c1,16.0,8.0,6.5,.,-3.2,1.7,.,.,
O=C(COC(=O)CNC(=O)c1sc2ccccc2c1Cl)Nc1c(Cl)cc(Cl)cc1Cl,-17.3,2.4,-6.2,0.1,3.3,4.0,.,.,
CCCN1Cc2cccc(C(=O)NCc3ccccc3OC)c2C1=O,9.6,3.1,37.0*,-0.6,-1.6,2.0,-236.3,-40.8,
COc1ccc(OC)c(S(=O)(=O)Nc2ccccc2C(=O)N2CCCCC2)c1,0.3,-1.1,45.4*,-1.3,0.0,6.9,-3.7,-5.3,
COc1ccc(N(C(=O)c2snc(C(N)=O)c2N)C(C(=O)NCc2ccccc2)c2ccc(O)cc2)cc1OC (stereo not drawn),4.0,-2.2,6.4,-2.4,-0.6,-2.4,.,.,
NC(=NCc1ccccc1)C(N=Nc1ccccc1)C(=O)NCc1ccccc1 (stereo not drawn),7.0,-7.6,29.5*,.,-1.4,-0.4,-81.9,-2.4,
CCCNC(=O)c1ccc(CN2CCOCC2)cc1,7.7,4.6,10.1,0.6,-1.6,-5.1,.,.,
SMILES,MOR-DOR inv ag-1,HTR5A ag,HTR5A inv ag,beta cell repl,MOR-DOR ag-1,V-ATPase pH,MOR-DOR inv ag-2,HTR5A inv conf,others
O=C(CCCCCN1C(=O)c2cccc3cccc(c23)C1=O)NCCCO,11.7,-8.5,31.6*,-1.2,-2.5,-1.1,-22.2,-10.3,
O=C(CC12CCC(CC1)C2)NCc1ccc2c(c1)OCO2,-8.4,1.8,27.5*,-1.6,1.6,5.1,i,6.4,
CC(C)Cn1c(-c2ccc(Br)cc2)c[nH]c1=S,2.1,-28.4,81.2*,0.3,-0.4,-1.7,-109.8,0.8,
COC(=O)c1cc(OC)c(OC)cc1NC(=O)c1ccco1,9.2,-0.6,2.1,3.7,-1.7,0.6,.,.,
CC(C)/C=N/NC(=O)c1ccc(Cl)cc1,3.3,-8.4,20.9,-4.3,-0.5,4.0,.,.,
NC(=O)c1ncn([C@@H]2O[C@H](CNCc3cccn3-c3ccncc3)[C@@H](O)[C@H]2O)n1,11.1,4.7,-17.7,.,-2.4,2.1,.,.,
CC(C)C[C@@H](CO)N1CCN(Cc2cccnc2)CCC1=O,9.0,-9.7,28.5*,-3.9,-1.6,5.1,-7.9,-5.0,
COc1ccc(/C=C/C(=O)NC(=S)NNC(=O)c2cccs2)cc1,23.2,-6.6,42.1*,-4.5,-4.3,1.6,4.2,-17.6,
CC(C)C(=O)O/N=C(\N)c1ccc(Oc2ccc(Cl)cc2)c([N+](=O)[O-])c1,-4.8,2.9,-11.4,-2.9,1.0,2.7,.,.,
CCOc1ccc(NC(=S)NC(=O)c2c(Br)cnn2C)c([N+](=O)[O-])c1,1.7,0.3,36.2*,-5.4,-0.2,4.7,-10.7,-7.5,
COc1ccc(-c2noc(COc3ccc4c(c3)OCO4)n2)cc1,-47.5,8.7,-13.6,-2.6,8.6,1.7,.,.,
Cc1nc2cc(NC(=O)Nc3ccc(N4CCOCC4)cc3)ccc2n1C,10.3,-1.9,41.6*,-2.7,-2.2,-4.9,-59.8,-6.5,
CC(C)(C)NC(=O)CN(C(=O)CCC(=O)Nc1nccs1)c1ccc(F)cc1,10.2,-0.4,1.1,0.8,-2.0,-2.7,.,.,
COc1ccc2[nH]c(C)c(CCNC(=S)Nc3cccc(C)c3)c2c1,11.3,-4.6,13.0,-5.7,-2.2,-1.4,.,.,
COc1ccc(N(CC(=O)NCCSc2ccccn2)S(=O)(=O)c2ccccc2)cc1Cl,11.8,3.9,-2.9,-2.0,-1.7,1.8,.,.,
Cc1cc(O)c(NC(=S)NC(=O)c2ccc(-c3ccc(Cl)cc3)o2)cc1C,22.8,-29.5,64.8*,-5.1,-4.6,-0.2,-138.9,-9.9,
O=[N+]([O-])c1cccc(C=NNc2ccc3ccccc3n2)c1O,10.6,-9.2,35.3*,.,-2.4,0.6,13.1,46.8*,
CC(C)(C)C(=O)NC(=S)NNC(=O)C(c1ccccc1)c1ccccc1,21.5,-15.1,44.6*,-5.6,-4.3,2.3,2.4,23.2,
CC(C)Cn1c(N)c(S(=O)(=O)c2cccs2)c2nc3ccccc3nc21,16.5,-8.1,37.7*,.,-2.9,1.8,-51.8,0.3,
